Molecules are shown by their SMILES. Records with an inconclusive call do not appear. Active and inactive are the calls of the source. Calls come from the whole dose curve; as a rule, active = well fitted activation curve with a large enough effect in the repeat runs; inconclusive = weak or mixed curves; inactive = flat fitted curve, though single readings scatter.
% is set by controls: 0 for no effect and ±100 for the full control effect.

The nature of the test: A CellTox Green Cytotoxicity Assay to monitor cytotoxicity in HEK293 cells - 24 hour (AID 1224875). Note: nearly all actives have a fitted effect of over 45% in size. The settings on record: CellTox Green fluorescence; series mostly up to 76.8 µM; activity change: at the top concentration. Put shortly: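 Cytotoxicity was tracked continuously in HEK293 cells by a DNA-binding dye excluded from viable cells. Compounds were transferred in DMSO 5 h after seeding; fluorescence was recorded at intervals up to 40 h.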
Regarding `CCCCCC[C@@H](O)C/C=C\CCCCCCCC(=O)O`, the “activity change” value was -9.03% (inactive). For `CCCCC(CC)CN` (stereo unspecified) the value was 2.25% (inactive); for `CC1=C(Br)C(=O)C(Br)=C/C1=C(/c1ccccc1S(=O)(=O)O)c1cc(Br)c(O)c(Br)c1C`, -9.7% [at 35.3 µM, active compounds read high] (inactive); for `O[C@@H]1CO[C@H]2[C@@H]1OC[C@@H]2O`, -2.55% [at 35.3 µM, active compounds read high] (inactive).

`CCCCCCCCCCC(=O)O`: the “activity change” value was 1.44% (inactive). Regarding `CC1(C)[C@H](C(=O)O)N2C(=O)C[C@H]2S1(=O)=O`, the “activity change” value is -0.265% [at 35.3 µM, active compounds read high] (inactive). For `CN1CC(=O)N2[C@H](c3ccc4c(c3)OCO4)c3[nH]c4ccccc4c3C[C@@H]2C1=O` the value was 2.27% [at 35.3 µM, active compounds read high] (inactive); for `O=C(/C=C/c1ccccc1)OCCc1ccccc1`, 5.26% (inactive); for `Nc1cccc2c1CN(C1CCC(=O)NC1=O)C2=O` (stereo unspecified), -3.73% [at 35.3 µM, active compounds read high] (inactive). As to `Cc1ccccc1S`, the “activity change” value is 6.46% [at 35.3 µM, active compounds read high] (inactive). Under `CN1C(=O)OC(C)(C)C1=O` stands 14% (inactive). Under `Oc1cccc(O)c1O` stands -7.04% (inactive). `COc1cc(C(=O)NCCCCCC(=O)O)cc(OC)c1OC`: the “activity change” value is -4.23% [at 35.3 µM, active compounds read high] (inactive). Under `CCOC(=O)[C@H](CCc1ccccc1)N[C@@H](C)C(=O)N(CC(=O)O)C1Cc2ccccc2C1` stands 0.969% [at 35.3 µM, active compounds read high] (inactive). In the case of `C=C/C(C)=C/C/C=C(\C)CCC=C(C)C`, the “activity change” value was 2.67% (inactive). As to `CCOC(=O)OC(C)OC(=O)[C@@H]1N2C(=O)[C@@H](NC(=O)[C@H](N)c3ccccc3)[C@H]2SC1(C)C` (stereo partly specified), the “activity change” value is 3.32% [at 35.3 µM, active compounds read high] (inactive).

Source of the values: PubChem BioAssay (Tox21).
